Laboratory results taken from the supplement of paper PMC6518042.

Each compound was assayed on Pectobacterium parmentieri SCC3193 (assay: DuctApe activity index (growth/respiration on compound as sole nutrient source, blank-subtracted) (activity index (0-3)); higher = stronger utilization of the compound, active = 3 or more). Settings: nutrient role (plate category): nitrogen.
Protocol: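 Biolog Phenotype Microarray plates PM1, PM2A (carbon), PM3 (nitrogen) and PM4 (phosphorus/sulfur) inoculated with P. parmentieri SCC3193 in M9-C minimal salts medium with Biolog dye A, and read in the OmniLog for 46 h. Each well was tested in triplicate and the experiment was run twice. DuctApe computed a blank-subtracted activity index (AV, 0-3) from the mean curves; growth is positive at AV >= 3 and negative at AV <= 2.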

| SMILES | DuctApe activity index |
| --- | --- |
| NC(=O)NC1NC(=O)NC1=O (stereo unspecified) [Allantoin] | 0 (inactive) |
| CCCCCN [N-Amylamine] | 0 (inactive) |
| O=c1cc[nH]c(=O)[nH]1 [Uracil] | 0 (inactive) |
| NCCCC[C@@H](N)C(=O)O [D-Lysine] | 0 (inactive) |
| NCCCCN=C(N)N [Agmatine] | 0 (inactive) |
| O=C(O)CC[C@@H](C(=O)O)N1C(=O)c2ccccc2C1=O [N-Phthaloyl-L-Glutamic acid] | 0 (inactive) |
| O=c1[nH]c(=O)c2nc[nH]c2[nH]1 [Xanthine] | 3 (active) |
| C[C@H](N)C(=O)N[C@@H](CC(=O)O)C(=O)O | 1 (inactive) |
| CC(C)[C@@H](N)C(=O)O [D-Valine] | 0 (inactive) |
| NC(=O)NC(N)=O [Biuret] | 0 (inactive) |

Same assay, conditions: nutrient role (plate category): phosphate & sulphur

| SMILES | DuctApe activity index |
| --- | --- |
| O=C(O)CP(=O)(O)O [Phosphono Acetic acid] | 0 (inactive) |
| N[C@@H](CCC(=O)N[C@@H](CS)C(=O)NCC(=O)O)C(=O)O [Glutathione] | 1 (inactive) |
| C[C@H](CCC(=O)NCCS(=O)(=O)O)[C@H]1CC[C@H]2[C@@H]3[C@H](O)C[C@@H]4C[C@H](O)CC[C@]4(C)[C@H]3C[C@H](O)[C@]12C [Taurocholic acid] | 2 (inactive) |
| Nc1ncnc2c1ncn2[C@@H]1O[C@H](CO)[C@@H](OP(=O)(O)O)[C@H]1O [Adenosine 3`-Monophosphate] | 2 (inactive) |
| CS(=O)(=O)CC[C@H](N)C(=O)O [L-Methionine Sulfone] | 0 (inactive) |
| Nc1ccn([C@@H]2O[C@H](CO)[C@@H](O)[C@H]2OP(=O)(O)O)c(=O)n1 [Cytidine 2`-Monophosphate] | 3 (active) |
| N[C@@H](CSC[C@H](N)C(=O)O)C(=O)O [Lanthionine] | 1 (inactive) |
| C[N+](C)(C)CCOP(=O)(O)O [Phosphoryl Choline] | 1 (inactive) |
| O=C(O)[C@H](O)[C@@H](O)[C@H](O)[C@H](O)COP(=O)(O)O [6-Phospho-Gluconic acid] | 2 (inactive) |
| O=P(O)(O)OC[C@H]1OC(O)C[C@@H](O)[C@@H]1O (stereo partly drawn) [2-Deoxy-D-Glucose 6-Phosphate] | 1 (inactive) |
| CSCC[C@@H](N)C(=O)O [D-Methionine] | 2 (inactive) |
